Laboratory results as given in paper PMC8384837, “Expanding the binding specificity for RNA recognition by a PUF domain”.
Changes are numbered by the printed parent chain.

Assays:
Test in all cases: yeast three-hybrid, YBZ-1, SC-Leu-His + 0.5 mM 3-AT, 4 days
Settings in all cases: tags: N-Gal4 AD-HA kept; label: inside an RPR1-promoter hybrid RNA with tandem MS2 sites; ssRNA
PUM1 PUF domain R4-NYP = PUM1 PUF domain R4-NYP (Homo sapiens, UniProt Q14671 828-1176, H972Y;Q975P)
Method in brief: (§1)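 A centromeric plasmid in strain YBZ-1 co-expressed Pumilio-1 PUF domain libraries, randomized at the three base-contacting residues of each repeat, with matching RNA elements; the strain carries a LexA–MS2 coat fusion and a HIS3 reporter. After four days on SC-Leu (input) or SC-Leu-His + 0.5 mM 3-AT (selection), the repeat regions were PCR-amplified and Illumina-sequenced. The interaction score is the log change in variant frequency from input to selection, using log2 and a pseudocount of 1 where absent.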

PUM1 PUF domain R4-MPS = PUM1 PUF domain R4-MPS (Homo sapiens, UniProt Q14671 828-1176, N971M;H972P;Q975S)
Method in brief: as §1

PUM1 PUF domain R6-NWI = target: T1, PUM1 PUF domain R6-NWI (Homo sapiens, UniProt Q14671 828-1176, Y1044W;Q1047I)
T1 sequence: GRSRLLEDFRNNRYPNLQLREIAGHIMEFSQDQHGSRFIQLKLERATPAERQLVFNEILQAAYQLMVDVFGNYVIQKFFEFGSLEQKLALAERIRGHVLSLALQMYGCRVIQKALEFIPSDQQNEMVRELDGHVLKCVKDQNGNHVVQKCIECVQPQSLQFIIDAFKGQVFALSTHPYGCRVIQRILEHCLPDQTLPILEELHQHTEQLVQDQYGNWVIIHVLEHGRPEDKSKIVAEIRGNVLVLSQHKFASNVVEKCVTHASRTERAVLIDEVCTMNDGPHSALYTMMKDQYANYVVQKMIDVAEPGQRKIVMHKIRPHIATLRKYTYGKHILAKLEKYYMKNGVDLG
Method in brief: as §1

PUM1 PUF domain R5-LLR = PUM1 PUF domain R5-LLR (Homo sapiens, UniProt Q14671 828-1176, C1007L;R1008L;Q1011R)
Method in brief: as §1

PUM1 PUF domain R3-GND = PUM1 PUF domain R3-GND (Homo sapiens, UniProt Q14671 828-1176, C935G;R936N;Q939D)
Method in brief: as §1

PUM1 PUF domain R5-RQP = PUM1 PUF domain R5-RQP (Homo sapiens, UniProt Q14671 828-1176, C1007R;R1008Q;Q1011P)
Method in brief: as §1

PUM1 PUF domain R5-KSS = PUM1 PUF domain R5-KSS (Homo sapiens, UniProt Q14671 828-1176, C1007K;R1008S;Q1011S)
Method in brief: as §1

PUM1 PUF domain R6-GWK = target: T2, PUM1 PUF domain R6-GWK (Homo sapiens, UniProt Q14671 828-1176, N1043G;Y1044W;Q1047K)
T2 sequence: T1 sequence with N216G, I220K
Method in brief: as §1

PUM1 PUF domain R3-RAM = PUM1 PUF domain R3-RAM (Homo sapiens, UniProt Q14671 828-1176, C935R;R936A;Q939M)
Method in brief: as §1

## GGCUAGAACUAGUGGAUCCCCCGGCGCCCGGCGGCUCGAGCCCGGGUAAGUGUACAUAGUCUGCAUGCCGCCGGGCGCCAUGCCUGCAGGUCGACUCUAGAAAACAUG
PUM1 PUF domain R4-NYP
  binding signal: 2.11 log2 enrichment (interaction score)
PUM1 PUF domain R4-MPS
  binding signal: 2.38 log2 enrichment (interaction score)

## GGCUAGAACUAGUGGAUCCCCCGGCGCCCGGCGGCUCGAGCCCGGGUAAGUGUAUAUAGUCUGCAUGCCGCCGGGCGCCAUGCCUGCAGGUCGACUCUAGAAAACAUG
PUM1 PUF domain R4-NYP
  binding signal: 2.54 log2 enrichment (interaction score)

## GGCUAGAACUAGUGGAUCCCCCGGCGCCCGGCGGCUCGAGCCCGGGUAAGUGAAAAUAGUCUGCAUGCCGCCGGGCGCCAUGCCUGCAGGUCGACUCUAGAAAACAUG
PUM1 PUF domain R6-NWI
  binding signal: 3.09 log2 enrichment (interaction score)

## GGCUAGAACUAGUGGAUCCCCCGGCGCCCGGCGGCUCGAGCCCGGGUAAGUGUUAAUAGUCUGCAUGCCGCCGGGCGCCAUGCCUGCAGGUCGACUCUAGAAAACAUG
PUM1 PUF domain R5-LLR
  binding signal: 2.92 log2 enrichment (interaction score)

## GGCUAGAACUAGUGGAUCCCCCGGCGCCCGGCGGCUCGAGCCCGGGUAAGUGUAAGUAGUCUGCAUGCCGCCGGGCGCCAUGCCUGCAGGUCGACUCUAGAAAACAUG
PUM1 PUF domain R3-GND
  binding signal: 3.15 log2 enrichment (interaction score)

## GGCUAGAACUAGUGGAUCCCCCGGCGCCCGGCGGCUCGAGCCCGGGUAAGUGUCAAUAGUCUGCAUGCCGCCGGGCGCCAUGCCUGCAGGUCGACUCUAGAAAACAUG
PUM1 PUF domain R5-RQP
  binding signal: 4.91 log2 enrichment (interaction score)
PUM1 PUF domain R5-KSS
  binding signal: 3.4 log2 enrichment (interaction score)

## GGCUAGAACUAGUGGAUCCCCCGGCGCCCGGCGGCUCGAGCCCGGGUAAGUGUAAAUAGUCUGCAUGCCGCCGGGCGCCAUGCCUGCAGGUCGACUCUAGAAAACAUG
PUM1 PUF domain R5-RQP
  binding signal: 2.21 log2 enrichment (interaction score)
PUM1 PUF domain R6-GWK
  binding signal: 7.25 log2 enrichment (interaction score)
PUM1 PUF domain R4-MPS
  binding signal: 4.59 log2 enrichment (interaction score)

## GGCUAGAACUAGUGGAUCCCCCGGCGCCCGGCGGCUCGAGCCCGGGUAAGUGUAAUUAGUCUGCAUGCCGCCGGGCGCCAUGCCUGCAGGUCGACUCUAGAAAACAUG
PUM1 PUF domain R3-RAM
  binding signal: 2.45 log2 enrichment (interaction score)
